GC-B act – GC-B (human) receptor activation; P20594; activation, % at 10 µM; 370,000 compounds, 0.11% hits; HEK293-GC-B cells, CNP EC30, cGMP TR-FRET; 0% at EC30 CNP, 100% saturating CNP;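 active means activation at 10 µM reaching about 35% in either raw or pattern-adjusted values, limit read from the data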
NSD2 HMT inh – inhibitors of human histone methyltransferase NSD2. O96028. inhibition, % at 12.5 µM. AID 743445. NSD2 peptide methylation, AlphaScreen, 120 min. 310,000 compounds, 0.54% hits; in the data active means inhibition above about 50%
Efflux pump mplx – antifungal efflux pump inhibition, Nile Red retention; S. cerevisiae Candida pump triplex; inhibition, % at 10 µM; 330,000 compounds, 0.44% hits; AID 485275;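 active means plate passing quality check with inhibition over a set limit, or well fluorescence over plate mean plus 4 SD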;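 further: Nile Red retained in pooled yeast measured as flow cytometry median fluorescence; higher means more Nile Red kept so more efflux inhibition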
Rce1 inh – inhibitors of yeast Ras-converting enzyme; AID 2563; calls only; 290,000 compounds, 0.27% hits; Q03530; yeast membranes, quenched prenylated peptide cleavage fluorescence;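 active means fall in fluorescence gain of 50% or more versus controls, with final raw signal at or below 3038400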
Target sequence (Q03530 whole entry, looked up): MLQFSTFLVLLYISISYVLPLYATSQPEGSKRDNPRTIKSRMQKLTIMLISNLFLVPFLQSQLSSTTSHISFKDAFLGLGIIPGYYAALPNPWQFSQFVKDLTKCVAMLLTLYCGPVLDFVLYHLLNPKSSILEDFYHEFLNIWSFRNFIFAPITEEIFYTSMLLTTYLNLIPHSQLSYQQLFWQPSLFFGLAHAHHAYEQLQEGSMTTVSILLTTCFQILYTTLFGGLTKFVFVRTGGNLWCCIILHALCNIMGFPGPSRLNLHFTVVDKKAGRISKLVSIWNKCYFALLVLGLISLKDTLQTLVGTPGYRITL
GC-A act – GC-A (human) enzyme activation. HEK293 GC-A cells, cGMP TR-FRET, EC30 ANP; 0% at EC30 ANP, 100% saturating ANP. activation, % at 10 µM. 370,000 compounds, 0.14% hits. AID 1671463; in the data active means activation above about 40%
V-ATPase pH – yeast V-ATPase proton transport regulation by pHLuorin | response, % at 10 µM | 350,000 compounds, 0.37% hits | S. cerevisiae, pHLuorin cytosolic pH fluorescence; in the data active means response mostly above about 7.3%, no sharp cut-off; inactive means mostly below about 5.4%; further: actives read high
VATPase regulator – regulators of yeast V-ATPase proton transport; shares compounds with V-ATPase pH; S. cerevisiae pHLuorin cytosolic pH; response, % at 10 µM; 980 compounds, 2% hits; in the data active means response above about 24%
Large screens that a line does not name were inactive (follow-up assays come after a bar, where shown). In the library only some 1.6% were active in any assay of this set; here they are far more common.

O=C(OC12CCCN(C1)/C(=C/c1ccc(Cl)cc1)C2)c1ccccc1 (stereo not given)	none (no result: NSD2 HMT inh, Efflux pump mplx, Rce1 inh, V-ATPase pH)
CN1CCCC(OC(=O)c2ccccc2F)C1 (stereo not given)	V-ATPase pH 9.4 | VATPase regulator inactive
CCN(CC)CCNC(=O)c1ccc(NC(=O)c2cccc(S(=O)(=O)Nc3ccc(C)cc3)c2)cc1	none
CCn1c2ccccc2c2cc(/C=N/NC(=O)c3ccncc3)ccc21	none
Cc1[nH]n(-c2ccccc2)c(=O)c1C(C[N+](=O)[O-])c1ccccc1Cl (stereo not given)	none
COC(=O)[C@]1(C)CN(C(=O)OC(C)(C)C)C2=C1C(=O)C[C@@](C)(C(=O)OC(C)(C)C)C2	none (no result: NSD2 HMT inh, Efflux pump mplx, Rce1 inh, V-ATPase pH)
CCOC(=O)c1[nH]c2c(c1-c1ccccc1)C(=O)CC(c1ccc(OCC)cc1)C2 (stereo not given)	V-ATPase pH 11 (no result: NSD2 HMT inh) | VATPase regulator inactive
CC(C)(C)c1cc(C(=O)N/N=C/c2cc3c(cc2Br)OCO3)n[nH]1	V-ATPase pH 11 | VATPase regulator inactive
Nc1c(C(=O)NCC(O)c2ccccc2)cnn1-c1ccccc1 (stereo not given)	none (no result: NSD2 HMT inh, Efflux pump mplx, Rce1 inh, V-ATPase pH)
C[C@H](c1ccccc1)n1nnc(COCc2ccccc2)c1C#CCOCc1ccccc1	V-ATPase pH 9.9 (no result: NSD2 HMT inh) | VATPase regulator inactive
O=C(COc1ccc2ccccc2c1)Nc1nc2ccccc2[nH]1	V-ATPase pH 11 (no result: Rce1 inh) | VATPase regulator inactive
CC1=NN(c2ccccc2)C(=O)C1C=Nc1ccccc1O (stereo not given)	none
O=C(C=Cc1cccc(O)c1)c1ccccc1O	none (no result: Efflux pump mplx, Rce1 inh)
CCCCN(C)CCCNC(=O)Cn1cc2c(n1)-c1c(oc(C(=O)N3CCCC3)c1C)CC2	none (no result: Efflux pump mplx, Rce1 inh, V-ATPase pH)
CCc1sc(C(=O)NCc2ccco2)cc1C	V-ATPase pH 12 | VATPase regulator inactive
Cc1c(NC(=O)c2cccc(NC(=O)COc3ccccc3C#N)c2)c(=O)n(-c2ccccc2)n1C	V-ATPase pH 15 (no result: Efflux pump mplx, Rce1 inh) | VATPase regulator inactive
CC1CCCCC1NC(=O)Cn1nnc2ccccc2c1=O (stereo not given)	V-ATPase pH 18 | VATPase regulator inactive
COc1ccccc1C(=O)OC1CCCN(C)C1 (stereo not given)	none
Cc1noc(/C=C/N(C)C)c1S(=O)(=O)N1CCN(c2ccccc2)CC1	none (no result: NSD2 HMT inh)
O=c1oc(-c2ccco2)nc2c1cnn2-c1ccccc1	none
CC(NC(=O)COC(=O)/C=C/c1cccc(C(F)(F)F)c1)c1ccccc1 (stereo not given)	V-ATPase pH 21 | VATPase regulator inactive
O=C(/C=C/c1ccc(Cl)c([N+](=O)[O-])c1)Nc1cccc(NC(=O)c2ccco2)c1	V-ATPase pH 8.8 | VATPase regulator inactive
O=C(O)c1ccc(-c2nnc(-c3ccc([N+](=O)[O-])cc3)o2)cc1	V-ATPase pH 9.4 | VATPase regulator inactive
Cc1cccc(C(=O)N(NC(=O)Oc2ccccc2)C(C)(C)C)c1	V-ATPase pH 6.9 | VATPase regulator inactive
COc1ccc(/C=C\C(=O)NCC(=O)N/N=C/c2ccc(O)cc2O)cc1	none
O=C(c1ccccc1)N1CCN(c2nc3ccc([N+](=O)[O-])cc3s2)CC1	V-ATPase pH 16 | VATPase regulator inactive
CC(=O)Nc1ccc(NC(=O)c2ccc(NS(=O)(=O)c3cc(C(C)(C)C)cc(C)c3C)cc2)cc1	V-ATPase pH 11 | VATPase regulator inactive
Cc1cccc(-c2cccc3c4c([nH]c23)[C@@H]2C[C@H](N(C)C(=O)NC3CCCCC3)[C@H]([C@H](C)O)C(=O)N2CC4)c1	none (no result: NSD2 HMT inh, Efflux pump mplx, Rce1 inh, V-ATPase pH)
COC(=O)c1[nH]c2c(c1C)C(=O)CC(c1cccc(OC)c1)C2 (stereo not given)	V-ATPase pH 13 | VATPase regulator inactive
NNC(=O)COc1cccc(C(F)(F)F)c1	V-ATPase pH 12 | VATPase regulator inactive
CC(=O)c1nn(-c2cccc(C)c2)cc1C(=O)c1cccc(Br)c1	V-ATPase pH 5.5 | VATPase regulator inactive
Cc1ccc(NC(=O)CN2C(=O)NC(Cc3c[nH]c4ccccc34)C2=O)c(Br)c1 (stereo not given)	none (no result: GC-B act, Efflux pump mplx, Rce1 inh, GC-A act, V-ATPase pH)
COC(=O)c1cc(Br)c(=O)n(-c2cc(C)on2)c1	V-ATPase pH 8.0 (no result: Rce1 inh) | VATPase regulator inactive
CC(COc1cccc(C(F)(F)F)c1)CN1CCC(C(O)(c2ccccc2)c2ccccc2)CC1 (stereo not given)	none (no result: NSD2 HMT inh, Efflux pump mplx, Rce1 inh, V-ATPase pH)
O=C(Nc1ccccc1OC(F)F)c1ccccc1	V-ATPase pH 11 | VATPase regulator inactive
O=C(c1ccco1)N1CCN(c2ncnc3c2nnn3Cc2ccccc2Cl)CC1	V-ATPase pH 10 | VATPase regulator inactive
CC1CCN(C(=O)Cn2cnc3c(cnn3C(C)(C)C)c2=O)CC1	V-ATPase pH 11 | VATPase regulator inactive
O=C1NC(=S)S/C1=C\c1coc2ccccc2c1=O	V-ATPase pH 52 | VATPase regulator inactive
CCC(CO)Oc1cc(NCc2ccccc2)c2ncn(C(C)C)c2c1 (stereo not given)	none (no result: NSD2 HMT inh, Rce1 inh)
O=C(NNS(=O)(=O)c1ccccc1[N+](=O)[O-])c1ccccc1Cl	V-ATPase pH 12 | VATPase regulator inactive
O=C(Nc1ccc(Cl)cc1)O[C@@H]1CC[C@@]23CCCN2C(=O)CCC[C@H]3C1	none (no result: NSD2 HMT inh, Efflux pump mplx, Rce1 inh, V-ATPase pH)
CCn1cc(C(=O)NCCCN(C)C)c(=O)c2cc(F)c(N3CCN(C)CC3)cc21	none
COc1ccc(C(=O)N2CCOCC2)cc1S(=O)(=O)N(C)Cc1ccccc1	none (no result: GC-B act, Efflux pump mplx, Rce1 inh, GC-A act, V-ATPase pH)
O=C(Nc1nnc(SCc2ccc(F)cc2)s1)c1cccnc1Cl	none
CCOC(=O)[C@]12CCCCC/C=C\1N(Cc1ccc(OC)cc1)C(=O)[C@H]2CC(=O)N1CCSCC1	none (no result: NSD2 HMT inh, Efflux pump mplx, Rce1 inh, V-ATPase pH)
Cc1c(NC(=O)c2ccc(N3CCCC3)c([N+](=O)[O-])c2)cccc1-c1nc2ccccc2s1	none
CCOC(=O)COc1ccc2c(C#N)c3ccccn3c2c1	V-ATPase pH 9.6 (no result: Efflux pump mplx) | VATPase regulator inactive
Cc1ccc(S(=O)(=O)N2CCN(CCc3ccccc3)CC2)c(C)c1	none
COc1cc(C(=O)NCCOc2cccc3cccnc23)cc(OC)c1OC	V-ATPase pH 15 (no result: Rce1 inh) | VATPase regulator inactive
CN1/C(=C\C(=S)NC(=O)c2cccc(Br)c2)C(C)(C)c2ccccc21	none
NNC(=O)CNC(=O)c1cccc(Br)c1	V-ATPase pH 26 (no result: Rce1 inh) | VATPase regulator inactive
C=CCNC(=O)CN(C(=O)Cc1ccc(Cl)nc1)c1cccc(Br)c1	none (no result: Efflux pump mplx, Rce1 inh, V-ATPase pH)
CC1CCCCN1S(=O)(=O)c1coc(C(N)=O)c1 (stereo not given)	V-ATPase pH 7.0 (no result: NSD2 HMT inh) | VATPase regulator inactive
COCCn1c(=O)[nH]c2cc(C(=O)N3CCN(c4ccccc4OC)CC3)ccc2c1=O	V-ATPase pH 10 | VATPase regulator inactive
O=C(OC12CCCN(C1)/C(=C/c1ccc(Cl)cc1)C2)c1ccc(Cl)cc1 (stereo not given)	none (no result: NSD2 HMT inh, Efflux pump mplx, Rce1 inh, V-ATPase pH)
CN(C)CCNC(=O)c1cccc(S(=O)(=O)Nc2ccc(F)cc2)c1	V-ATPase pH 6.2 | VATPase regulator inactive
Cc1ccc(NC(=O)C2CCCC2)c(C)c1	none (no result: GC-B act, Efflux pump mplx, Rce1 inh, GC-A act, V-ATPase pH)

Screens: PubChem, several laboratories
